Data as given in publication PMC4552634, “A New Set of Chemical Starting Points with Plasmodium falciparum Transmission-Blocking Potential for Antimalarial Drug Discovery” (PLoS ONE, 2015).
The whole screen tested about 13,000 compounds, of which about 3,200 (25%) showed an effect of 50% or more. This is one part of the list.

Test system: P. falciparum stage V gametocytes
Parameters: BacTiter-Glo ATP luminescence viability of purified stage V gametocytes in 384-well plates, per cent inhibition versus DMSO
Settings: 48 h, 5 µM; inhibitor

Structure (SMILES) | % Inhibition [%]
Cc1cc(OC(C)C(=O)N2CCc3ccccc32)ccc1Cl (stereo not drawn) [TCMDC-123696] | 25.65
Cc1cccc2[nH]c(-c3cccc(-c4ccc(NC(=O)C5CCCO5)cc4)c3)nc12 (stereo not drawn) [TCMDC-136969] | -0.7596
COc1ccc(CNCc2ccccc2)cc1-c1ccc(OC)c(S(=O)(=O)NCCN2CCCC2)c1 [TCMDC-132250] | 31.04
CC(C)(C)NC(=O)c1ccc(Oc2ccc(OC(F)(F)F)cc2)c(NC(=O)C(C)(C)C)c1 [TCMDC-137270] | -22.87
FC(F)(F)c1ccc2[nH]c(-c3ccc(-c4ccc(CNCCN5CCNCC5)cc4)s3)nc2c1 [TCMDC-132862] | 105.5
CN(C)CCNCc1ccc(-c2ccc3c(Nc4ccc(F)cc4Cl)ccnc3c2)o1 [TCMDC-138449] | 71.06
NC1CCN(c2nc(NCCCc3ccc(O)cc3)nc(NCc3ccccc3-c3ccc(C(F)(F)F)cc3)n2)CC1 [TCMDC-133395] | 21.49
CN1CCN(c2nsc3ccc(-c4ccc(NC(=O)Nc5cc(C(F)(F)F)ccc5F)cc4)cc23)CC1 [TCMDC-133435] | 89.92
Nc1cc(C=Cc2ccc(O)cc2)nc2ccccc12 [TCMDC-138973] | -27.13
CCCNCc1ccc(-c2ccc(CN(CCOC)C(=O)/C=C/c3ccccc3C)cc2)nc1 [TCMDC-141546] | 40.67
COc1ccc2c(c1)Sc1ccccc1C(N1CCN(CCO)CC1)C2 (stereo not drawn) [TCMDC-139028] | -3.41
CCCCCCNC(=O)C1Cc2c([nH]c3cc(Cl)ccc23)C2(CCN(CCC)CC2)N1 (stereo not drawn) [TCMDC-141297] | -77.49
CC(=O)Nc1ccc(CN2CCC(NC(=O)c3ccc(-c4cccc(OC(C)C)c4)s3)CC2)cc1 [TCMDC-134335] | 1.059
Cc1noc(-c2ccc3c(c2)CCN(CCC2CCC(NC(=O)/C=C/c4cccc(Cl)c4)CC2)CC3)n1 (stereo not drawn) [TCMDC-139877] | -87.8
CCN(CC)c1ccc2nc(N)nc(N)c2c1 [TCMDC-137860] | -57.34
CC(C)(C)c1nn(-c2ccccc2)c2[nH]c(=O)c(CNC3CCCC3)cc12 [TCMDC-136483] | 5.874
Cc1ccnc(NC(=O)c2cc(-c3cccc([N+](=O)[O-])c3)nc3onc(C)c23)c1 [TCMDC-124591] | 3.347
CCn1c(Sc2ccc(C#N)c([N+](=O)[O-])c2)nnc1-c1ccc(OC)cc1 [TCMDC-135602] | 29.96
CCCOc1ccc(-c2nonc2NC(=O)c2ccccc2OC)cc1OCCC [TCMDC-124766] | 53.56
N#Cc1c(Cl)cccc1Oc1ccc(S(=O)(=O)N2CCC(CN3CCC(c4c[nH]c5ccccc45)CC3)CC2)cc1 [TCMDC-140172] | 15.16
CC[C@H](N=C(Nc1ccc(-c2ccccc2)cc1)Nc1ccc(C#N)cc1O)c1ccccc1 [TCMDC-140209] | -62.75
CCCn1cnc2cc(C(=O)Nc3ccc(-c4cccc(CN(C)C)c4)cc3)ccc2c1=O [TCMDC-132363] | 8.061

Structure (SMILES) | % Inhibition [%]
O=C(Nc1cccc(-c2cc3ccccc3[nH]2)c1)C1CCN(Cc2ccccc2O)CC1 [TCMDC-124628] | -2.419
COc1ccc2nccc([C@@H](O)CN3CCC(NCc4cc5cc([N+](=O)[O-])ccc5[nH]4)CC3)c2c1 [TCMDC-140693] | 14.13
COc1c(C2CCN(CCCCNC(=O)c3ccc(-c4ccc(Cl)cc4)c(O)c3)CC2)ccc2c1CCCC2 [TCMDC-134282] | 111.5
O=C(C1CCN(c2nnnn2-c2ccccc2)CC1)N1CCc2ccccc2C1 [TCMDC-123642] | 26.99
CN1CCN(c2cc3c(cc2Br)CCN3C(=O)Nc2ccc(-c3cnc4ccccc4c3)cc2)CC1 [TCMDC-139280] | 14.3
O=C(CNc1ccncc1)c1c[nH]c2ccccc12 [TCMDC-124024] | 4.031
C=CCOc1ccccc1CNCC(O)c1cccc(C(F)(F)F)c1 (stereo not drawn) [TCMDC-140394] | 31.37
COc1cc2nccc(Nc3ccc(Oc4ccccc4)cc3)c2cc1OC.Cl [TCMDC-131917] | -23.95
Cc1cccc2nc(-c3ccc(-c4ccc(CNCc5ccc(S(C)(=O)=O)cc5)cc4)cc3)[nH]c12.O=C(O)C(F)(F)F [TCMDC-132905] | 55
CCNc1cc(C(=O)N[C@@H](Cc2ccccc2)[C@H](O)CNCCC(C)(C)C)c(F)c(N2CCCCS2(=O)=O)c1 [TCMDC-135165] | 62.14
CCN(CC)CCCOC(=O)c1ccc2c(c1)-c1ccc(C(=O)OCCCN(CC)CC)c3cccc-2c13 [TCMDC-125491] | 109
CCCC(C)NC(=O)/C=C/c1ccccc1-c1cccc(OC)c1 (stereo not drawn) [TCMDC-136229] | -11.68
CC(=NN=C(N)N)c1ccc2ccc3ccccc3c2c1 [TCMDC-137667] | 76.83
COc1ccc2nccc([C@@H](O)CN3C4CCC3CC(NCc3ccc5c(n3)NC(=O)CS5)C4)c2n1 (stereo partly drawn) [TCMDC-134697] | 50.82
Cc1cc(N2CCCC2)nc(Nc2ccc(NC(=O)C(C)C)cc2)n1 [TCMDC-124970] | -2.67
CN1CCC(NCc2cccc(-c3ccc(S(=O)(=O)NCCc4ccccn4)c(F)c3)c2)CC1 [TCMDC-132220] | 17
COCCCNC(=S)NN=C(C)c1ccccn1 [TCMDC-137907] | 93.04
O=C(/C=C/c1ccc(Cl)c(Cl)c1)NCCCCCN1CCCC(CNC(=O)/C=C/c2ccccc2)C1 (stereo not drawn) [TCMDC-139582] | 30.13
CN1CCN(CCCNCc2cccc(-c3ccc(CNCCc4ccccc4)cc3)c2)CC1 [TCMDC-140643] | 103.5
CCN(CC)CCCN(Cc1ccc(-c2ccc(C(F)(F)F)cc2)cc1)C(=O)Cn1c(SCc2cccc(F)c2F)cc(=O)c2ccccc21 [TCMDC-141175] | 139.9
Cc1cnc(Nc2cccc(CCN3CCOCC3)c2)nc1NC(C)C [TCMDC-133533] | 57.17
Fc1ccc2nc(-c3ccc(-c4cccc(CN5CCN(CCN6CCOCC6)CC5)c4)cc3)[nH]c2c1 [TCMDC-133936] | -11.53

Structure (SMILES) | % Inhibition [%]
NC1CCN(CCNCc2cccc(-c3ccc(-c4nc5ccc(C(F)(F)F)cc5[nH]4)cc3)c2)C1 (stereo not drawn) [TCMDC-133841] | 98.1
COc1ccc(C)c(Nc2ccnc(Nc3ccc(-c4cnc[nH]4)cc3)n2)c1 [TCMDC-138695] | -34.59
COc1cc([N+](=O)[O-])ccc1NC(=O)Nc1ccc(OC(F)(F)F)cc1 [TCMDC-125388] | 60.01
O=C(c1cccs1)N1N=C(c2cccs2)CC1c1cccc([N+](=O)[O-])c1 (stereo not drawn) [TCMDC-123688] | 10.72
Cc1cccc2[nH]c(-c3cccc(-c4ccc(NC(=O)COc5ccccc5C(N)=O)cc4)c3)nc12 [TCMDC-132131] | 84.32
Cc1ccc(-c2cnc(N)c3cc(-c4ccnc(N)n4)ccc23)cc1 [TCMDC-134544] | 25.6
O=C(NC1CCCC1)c1cc2c(=O)n3ccccc3nc2nc1NCCc1ccccc1 [TCMDC-125350] | 42.55
COc1cc(F)c2nccc([C@@H](O)CN3CCC(NCc4nc5c(F)cccc5[nH]4)CC3)c2c1 [TCMDC-140970] | -8.506
O=C(NC1CCCCC1)N(Cc1cccc(-c2cccc(CNC3CCCC3)c2)c1)C1CCN(Cc2ccccc2)CC1 [TCMDC-140630] | 102.1
CCCC(C)c1ccc(N2C(N)=NC(N)=NC2(C)C)cc1 (stereo not drawn) [TCMDC-137715] | 12.27
O=C(/C=C/c1ccc(Cl)c(Cl)c1)N1CCC(CN2CCC(c3c[nH]c4cc5c(cc34)OCO5)CC2)CC1 [TCMDC-139838] | -10.77
COc1cc2nc(NCC3CCN(C(=O)c4ccc(-c5ccc(C(=O)N(C)C)cc5C)cc4)CC3)nc(N)c2cc1OC [TCMDC-138182] | -26.73
CN1CCN(CCCNCc2ccc(Nc3nccc(Nc4ccc(Oc5ccccc5)cc4)n3)cc2)CC1 [TCMDC-138621] | 88.79
CC(Oc1cc(-n2cnc3ccc(NC(=O)CCN4CCCCC4)cc32)sc1C(N)=O)c1ccccc1Cl (stereo not drawn) [TCMDC-135370] | 69.65
COc1cccc(Nc2nc(C)cc(NCc3ccc(-n4ccnc4)cc3)n2)c1 [TCMDC-133450] | 43.61
COc1cc(N(Cc2ccc(F)cc2)C(=O)c2ccc(-c3ccccc3)cc2)ccc1OCCN1CCCC1 [TCMDC-140662] | 28.65
Nc1nc(Nc2cccc(Cl)c2)ncc1C(=O)NCc1ccncc1 [TCMDC-135688] | 0.6434
CCCN(CC1CC1)c1ncc(-c2cccc(CNCCC3CCCN3C)c2)cn1 (stereo not drawn) [TCMDC-133142] | 40.53
N#Cc1ccc(N2CCN(C(=O)c3cccc(-c4noc(C(F)(F)F)n4)c3)CC2)nc1 [TCMDC-132424] | 8.571
COc1cccc(CN2CCCC(OC(c3ccc(F)cc3)c3ccc(F)cc3)C2)c1O (stereo not drawn) [TCMDC-136167] | -3.055
CC(=O)c1ccc2c(c1)CCN(CCC1CCC(NC(=O)c3cc4ccccc4[nH]3)CC1)CC2 (stereo not drawn) [TCMDC-139776] | -25.73
O=C(NC1CC1)c1cnc(N2CCC(Cc3ccccc3)CC2)c(Cl)c1 [TCMDC-134606] | 6.713
